From PubChem BioAssay AID1508625 (Wald Lab, School of Medicine, Case Western Reserve …, 2021)

Assay: small molecules boosting NK-mediated OVCAR3 lysis – imaging, primary NK cells, calcein-AM imaging, primary screen (AID 1508625);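 also: compound given to NK cells 16 h before adding targets at 1.5 to 1 ratio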;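 as to z-score: more negative robust z means stronger NK killing of tumor cells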
Details: OVCAR3 lysis by primary NK cells, at 5 µM; z-score: measured here: robust Z-score, single-point normalisation

SMILES | corrected activity, negative = more killing [%] | z-score
Cc1ccccc1OCC(=O)Nc1c[nH]c(=O)[nH]c1=O | -0.837 | -0.363
CSc1nnc2c(n1)OC(c1ccc(OCC(=O)O)cc1)Nc1ccccc1-2 (stereo not given) | -2.58 | -0.915
Cc1onc(-c2ccccc2)c1C(=O)Nc1cccc2c1C(=O)c1ccccc1C2=O | -2.48 | -1.02
O=C(Nc1ccc(Cc2ccncc2)cc1)C1CCC(N2C(=O)C3CC=CCC3C2=O)CC1 (stereo not given) | -4.96 | -1.89
O=C(COc1ccccc1)NCCSc1nc2ccccc2s1 | -4.8 | -1.81
CCOc1ccc(S(=O)(=O)NC(C)C)c2cccnc12 | -3.65 | -1.16
Cc1n[nH]c(C)c1CCC(=O)NN=Cc1ccccc1O | -1.49 | -0.652
Cc1cc(Br)ccc1NC(=O)Cn1cnc2sc(C)c(S(=O)(=O)N3CCN(C)CC3)c2c1=O | -7.06 | -1.76
COc1cc2nc(SCC(=O)Nc3cc(C(F)(F)F)ccc3Cl)n(Cc3ccco3)c(=O)c2cc1OC | -3.79 | -1
O=C1OC(c2cccc(Cl)c2)=NC1=Cc1ccc(Br)o1 | -4.19 | -1.78
O=[N+]([O-])c1ccc(N2CCCCC2)cc1NCCc1ccccc1 | -2.78 | -0.86
C=CCn1c2ccccc2c2nnc(SCc3[nH]c(C(=O)OCC)c(C)c3C(C)=O)nc21 | -1.4 | -0.435
CC(C)C(CC(=O)O)NS(=O)(=O)c1ccc(F)cc1 (stereo not given) | -3.43 | -0.924
CC1=C(C)CC(C(=O)Nc2ccc(S(=O)(=O)N3CCOCC3)cc2)C(C(=O)O)C1 (stereo not given) | -10.2 | -3.17
Cc1ccc(-c2cc(C(=O)O)c3cc(Cl)ccc3n2)cc1C | -3.58 | -1.47
COC(=O)c1cc(C=O)c(O)c(C=O)c1 | -2.3 | -1.01
O=C(Cn1cnc2ccccc2c1=O)NCCC(=O)NC1CCCCCC1 | -3.69 | -1.17
CCCNS(=O)(=O)c1ccc(F)c(C(=O)Nc2cc(C)ccc2OC)c1 | -6 | -1.62
FC(F)(F)c1cc(-c2cccs2)nc2nc(=S)[nH]n12 | -2.93 | -0.791
O=C(NN=Cc1ccccc1Cl)C(=O)Nc1cccc(C(F)(F)F)c1 | -2.13 | -0.904
COC(=O)c1cc2nc(-c3ccccc3)cc(C)n2n1 | -2.69 | -1.39
CN1C(=O)c2ccccc2Sc2ccc(C(=O)O)cc21 | -8.06 | -2.17
Cc1cccc(C(=O)N2N=C(C(F)(F)F)CC2(O)C(C)(C)C)c1 (stereo not given) | -2.49 | -0.95
COc1ccc(Cl)cc1NC(=O)CSc1nc2c([nH]c3ccccc32)c(=O)n1C | -2.37 | -0.59
CC(C)NCCCCOc1ccccc1-c1ccccc1 | 1.68 | 0.626
